In this assay the target is Streptavidin (Streptomyces avidinii) (UniProt P22629). The assay is described as follows: compounds binding control protein streptavidin – biophysical, small-molecule microarray, 635/667 nm fluorescence, artefact control for SMM compound annotation, primary screen (AID 1147).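 Note: signal reflects streptavidin binding to arrayed compounds as a control protein.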 To be noted: higher = more signal.
Chain of Streptavidin (Streptomyces avidinii) (P22629 whole entry, looked up): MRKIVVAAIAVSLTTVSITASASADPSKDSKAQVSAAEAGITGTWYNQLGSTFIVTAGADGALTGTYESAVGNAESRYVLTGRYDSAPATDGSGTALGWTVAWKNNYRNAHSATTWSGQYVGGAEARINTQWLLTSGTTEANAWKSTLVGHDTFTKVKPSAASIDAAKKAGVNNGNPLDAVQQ
For the molecule `COC(=O)CC=C[C@@H](C)[C@@H](C=NOC(C)CN1CCCCc2nc(C)c(C)cc21)OC` (stereo partly specified), the composite z-score worked out at 0.405. Under `CCOC(=O)[C@H](CC(C)C)NC(=O)CCC1CC(OC(=O)NCc2ccc3c(c2)OCO3)CC2(CCCC(COC(=O)NCCc3ccc(Cl)cc3)O2)O1` (stereo partly specified) stands 0.288; under `CC(CCN1CCc2nc(-c3ccccc3)c(-c3ccccc3)cc2C1)=NO[C@H](C)c1cn([C@H](CO)Cc2ccccc2)nn1`, 0.545; under `CC(CCC(=O)OC[C@H]1O[C@H](C#Cc2ccccc2)C=C[C@@H]1Oc1ccc(C)cc1)=NO[C@H](C)c1cn([C@@H]2COC[C@H]2O)nn1`, 0.197. Under `CC(CCN1CCc2nc(-c3ccccc3)c(-c3ccccc3)cc2C1)=NOC(C)CN1CCCc2nc(C)c(C)cc21` (stereo unspecified) stands 0.808; under `CCC1=NOC(CCC2CC(OC(=O)NCc3cccc4c3OCO4)CC3(CCCC(COC(=O)NCCc4ccc(Cl)cc4)O3)O2)C1` (stereo unspecified), -0.136; under `CCOC(=O)CCN1C(=O)[C@H]2[C@@H]3C(=CC[C@H]2C1=O)C(=O)[C@H]1O[C@H]1[C@H]3O`, -0.7. Under `CON=C(C)CCC(=O)OC[C@H]1O[C@H](C#Cc2ccccc2)C=C[C@@H]1Oc1ccc(C)cc1` stands 0.0457. For `Cc1cc2c(nc1C)CCCCN2CC(O)CN1CCCc2nc(-c3ccc(Br)cc3)ccc21` (stereo unspecified), the composite z-score is 0.639. Under `COC(=O)[C@H](C)NC(=O)CCC1CC(OC(=O)NCc2cccc3ccccc23)CC2(CCCC(COC(=O)NCCc3ccccc3OC)O2)O1` (stereo partly specified) stands 0.759; under `CC#CCOCCC=C1c2ccccc2[C@@H](OC)[C@@H]1C`, -0.534.

Take `CCO[C@H](c1cc(OC)cc([N+](=O)[O-])c1OC)[C@H](C)[C@@H](OC)[C@H](C)C=CCC(=O)OC`: the composite z-score is -0.0837. Under `O=C1[C@H]2[C@H]3[C@H](O)[C@H](O)CC(=NOC[C@@H](O)COCc4ccco4)[C@@H]3CC[C@H]2C(=O)N1c1cccc(Oc2ccccc2)c1` stands 0.707; under `COC(=O)[C@@H]1CC[C@H](C)[C@@H](c2ccc(Br)cc2)N1C[C@@H](O)CN=[N+]=[N-]`, 0.398. Under `CCOC(=O)[C@H](Cc1ccccc1)NC(=O)CCC1CC(OC(=O)NCc2cccc3ccccc23)CC2(CCCC(COC(=O)NCC3CCCCC3)O2)O1` (stereo partly specified) stands 0.307; under `C#CCCCON=C1[C@H]2CCn3c(=O)n([C@@H](CC)c4ccccc4)c(=O)n3[C@H]2[C@H](O)[C@@H]2O[C@H]12`, 0.017; under `C[C@@H]1C=CCC(=O)OC[C@H](C)C(=O)N[C@@H](Cc2ccccc2)C(=O)OC1`, -0.0535.

The molecule `Cc1ccc2[nH]c3nc(CCCn4ccnc4-c4ccccc4)nnc3c2c1` returned a composite z-score of 0.857. In the case of `CC(CCN1CCc2nc(-c3ccccc3)c(-c3ccccc3)cc2C1)=NO[C@@H](C)c1cc(-c2c(C)cc(C)cc2C)no1` it was 2.15. In the case of `O=C1[C@H]2CCn3c(=O)n(Cc4cc5c(cc4Cl)OCO5)c(=O)n3[C@H]2[C@H](O)[C@@H]2O[C@H]12` it was -0.0064. In the case of `CCCNC(=O)OC[C@H]1O[C@H](CCON=C[C@@H](NS(=O)(=O)c2ccc(C)cc2)[C@H](C)C=CCC(=O)OC)C=C[C@@H]1Oc1ccc(OC)cc1` it was -0.0974; in that of `CCN1C(=O)[C@H]2[C@H]3[C@H](O)[C@H](O)CC(=NOCC[C@@H]4C=C[C@H](OC(C)=O)[C@@H](COC(C)=O)O4)[C@@H]3CC[C@H]2C1=O`, -0.0034; in that of `COc1ccc(O[C@H]2C=C[C@@H](c3ccccc3)O[C@@H]2COC(=O)CCC(C)=NOC[C@@H](O)COCc2ccco2)cc1`, -2.51. `CC(C)[C@@H](OCc1ccccc1)[C@H](C)C=NOC[C@@H](O)[C@H]1O[C@@H]2OC(C)(C)O[C@@H]2[C@H]1O` showed a composite z-score of 1.61. In the case of `O=C1C2=CC[C@H]3C(=O)N(Cc4ccccc4)C(=O)[C@H]3[C@H]2[C@H](O)[C@@H]2O[C@H]12` it was -0.0955.

Regarding `COC(=O)[C@H](C)NC(=O)CCC1CC(OC(=O)NCc2ccc3c(c2)OCO3)CC2(CCCC(COC(=O)NCc3ccccc3)O2)O1` (stereo partly specified), the composite z-score worked out at 0.115. In the case of `CC(C)CON=C1C[C@@H](O)[C@@H](O)[C@@H]2[C@@H]3C(=O)N(Cc4ccccc4)C(=O)[C@@H]3CC[C@H]12` it was -0.682.

`O=C1[C@H]2[C@H]3[C@H](O)[C@H](O)CC(=NO[C@@H]4O[C@H](CO)[C@@H](O)[C@H](O)[C@H]4O)[C@H]3CC[C@H]2C(=O)N1c1ccc(F)cc1F` had a composite z-score of -0.695.

For `CC(=O)OC[C@H]1O[C@@H](ON=C2[C@H]3CCn4c(=O)n(-c5ccccc5)c(=O)n4[C@H]3[C@H](O)[C@@H]3O[C@H]23)[C@H](OC(C)=O)[C@@H](OC(C)=O)[C@@H]1OC(C)=O`, the composite z-score was 0.324. Under `C#CCCCON=C1C[C@@H](O)[C@@H](O)[C@@H]2[C@@H]3C(=O)N([C@@H](C)c4ccccc4)C(=O)[C@@H]3CC[C@@H]12` stands 0.214; under `O=C1[C@H]2[C@H]3[C@H](O)[C@H](O)CC(=NOC[C@@H](O)COCc4ccco4)[C@@H]3CC[C@H]2C(=O)N1C1CCCCC1`, -0.256. Under `C[C@]12CCC3c4ccc(OCC5CO5)cc4CCC3C1CC[C@@H]2O` (stereo partly specified) stands 0.699. In the case of `CCOC(=O)CCN1C(=O)[C@H]2[C@H]3[C@H](O)[C@H](O)CC(=NO[C@@H]4O[C@H](CO)[C@@H](O)[C@H](O)[C@H]4O)[C@H]3CC[C@H]2C1=O` it was -0.0432. As for `C=CCOCC1CN2[C@@H](CC[C@@H](C)[C@@H]2c2ccc(Br)cc2)C(=O)O1` (stereo partly specified), the composite z-score worked out at 0.0804. `CO[C@H]1COC(=O)[C@H](C)COC(=O)[C@@H](OCc2ccccc2)C=C[C@@H]1C` showed a composite z-score of -0.316.

In turn, `CC(C)=NOC(C)CN1CCCc2nc(C)c(C)cc21` (stereo unspecified) registered a composite z-score of -0.0623.
